From PubChem BioAssay (EPA / NIEHS)
Inconclusive results are not listed. Activity calls are given as the source filed them. How the source made its calls: active means hit-call score of the fitted dose curve at least 0.9, where 1 is the maximum; inconclusive means response in the unintended direction; inactive means score below 0.9.

Legend:
[1] = target: human Leukotriene B4 Receptor 1 (LTB4-BLT1), LTB4R (gene 1241) (UniProt Q15722); experiment: NVS_GPCR_hLTB4_BLT1: NovaScreen (NVS) G Protein-Coupled Receptor Assay for human Leukotriene B4 Receptor 1 (LTB4-BLT1) (AID 2283271)
How it was run: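 Radioligand displacement binding on receptor extracted from human neutrophils, cell-free, 1 h after dosing; filter-based scintillation counting. Primary screen in duplicate at 25 uM, actives retested in concentration-response up to 50 uM; loss of signal versus DMSO.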

[2] = target: mouse Cholecystokinin, CCK1 Receptor (CCKA), Cckar (gene 12425) (UniProt O08786); experiment: NVS_GPCR_mCCKAPeripheral: NovaScreen (NVS) G Protein-Coupled Receptor Assay for mouse Cholecystokinin, CCK1 Receptor (CCKA) (AID 2283285)
How it was run: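 Radioligand competitive displacement on mouse pancreatic membranes, 2 h incubation; filter-based scintillation counting, loss of signal versus DMSO. Single-concentration screen at 25 uM in duplicate, actives retested in concentration-response up to 50 uM.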

[3] = target: D(1A) dopamine receptor (Homo sapiens) (UniProt P21728); experiment: NVS_GPCR_hDRD1: NovaScreen (NVS) G Protein-Coupled Receptor Assay for human Dopamine Receptor D1 (DRD1) (AID 2283269)
How it was run: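 Cell-free competition with radioligand, filter-trapped and scintillation-counted 1 h post-dose, using HEK293-derived human D1 preparation. Duplicate single-point testing at 25 uM first, then concentration series for actives; DMSO served as baseline, loss-of-signal scored.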

[4] = target: Muscarinic acetylcholine receptor M1 (Homo sapiens) (UniProt P11229); experiment: NVS_GPCR_hM1: NovaScreen (NVS) G Protein-Coupled Receptor Assay for human Muscarinic, M1 Receptor (AID 2283270)
How it was run: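 Cell-free radioligand displacement using membrane protein extracted from CHO cells, read by filter-based scintillation counting 1 h after dosing. Loss of bound signal fitted versus DMSO; primary screen single concentration 25 uM in duplicate, actives followed by concentration series.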

[5] = target: Muscarinic acetylcholine receptor M3 (Homo sapiens) (UniProt P20309); experiment: NVS_GPCR_hM3: NovaScreen (NVS) G Protein-Coupled Receptor Assay for human Muscarinic, M3 Receptor (AID 2283272)
How it was run: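 Radioligand displacement binding on human M3 receptor in CHO-derived membranes, 1 h incubation, filter-based scintillation counting. Primary screen in duplicate at 25 uM; actives followed up in concentration series; loss of signal versus DMSO.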

[6] = target: human Muscarinic, M4 Receptor, CHRM4 (gene 1132) (UniProt P08173); experiment: NVS_GPCR_hM4: NovaScreen (NVS) G Protein-Coupled Receptor Assay for human Muscarinic, M4 Receptor (AID 2283274)
How it was run: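 Cell-free radioligand displacement using CHO-derived human M4 receptor protein, 1 h after dosing; bound radioactivity by filtration and scintillation counting. Primary screen single 25 uM duplicate, actives followed in concentration series.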

[7] = target: human Neuropeptide Receptor Y1 (NPY1), NPY1R (gene 4886) (UniProt P25929); experiment: NVS_GPCR_hNPY1: NovaScreen (NVS) G Protein-Coupled Receptor Assay for human Neuropeptide Receptor Y1 (NPY1) (AID 2283276)
How it was run: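 Cell-free radioligand binding using receptor extracted from SK-N-MC cells, 1 h incubation, filter-based scintillation counting. Primary screen single concentration 25 uM in duplicate; actives followed in concentration series. Loss of bound signal scored versus DMSO.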

[8] = target: human Thromboxane A2 Receptor (TXA2), TBXA2R (gene 6915) (UniProt P21731); experiment: NVS_GPCR_hTXA2: NovaScreen (NVS) G Protein-Coupled Receptor Assay for human Thromboxane A2 Receptor (TXA2) (AID 2283282);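 further: actives reduce bound radioligand signal relative to DMSO baseline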
How it was run: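 Biochem binding, human platelets, cell-free; competitive radioligand displacement; 1 h; filter radiodetection. 25 uM duplicate primary, conc. series secondary; DMSO neg. ctrl.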

[9] = test system: rabbit Platelet Activating Factor Receptor (PAF), gene 100354046; experiment: NVS_GPCR_rabPAF: NovaScreen (NVS) G Protein-Coupled Receptor Assay for rabbit Platelet Activating Factor Receptor (PAF) (AID 2283287)
How it was run: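 Rabbit platelet membrane preparation; radioligand displacement read by filter-based scintillation counting 1 h after dosing, loss of signal versus DMSO. Primary screen in duplicate at 25 uM, actives followed up in concentration series.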

[10] = test system: 5-hydroxytryptamine receptor 2C (pig); experiment: NVS_GPCR_p5HT2C: NovaScreen (NVS) G Protein-Coupled Receptor Assay for pig Serotonin, 5-Hydroxytryptamine Receptor 2C (5HT2C) (AID 2283288)
How it was run: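 Pig choroid plexus membranes; radioligand competitive binding, filter-based scintillation counting, read 1 h after dosing. Primary screen in duplicate at 25 uM; actives then run as concentration series; loss of signal versus DMSO baseline.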

[11] = target: human Opioid Receptor Mu (Opiate Mu), OPRM1 (gene 4988) (UniProt P35372); experiment: NVS_GPCR_hOpiate_mu: NovaScreen (NVS) G Protein-Coupled Receptor Assay for human Opioid Receptor Mu (Opiate Mu) (AID 2283290);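 further: hits lower bound tracer signal versus DMSO meaning displacement of the ligand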
How it was run: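 Primary screen in duplicate at 25 uM, with actives followed in concentration series. CHO-derived receptor membranes, cell-free; bound radioligand read by scintillation counting after filtration at 2.5 h, decrease scored against DMSO.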

[12] = target: Muscarinic acetylcholine receptor M2 (Homo sapiens) (UniProt P08172); experiment: NVS_GPCR_hM2: NovaScreen (NVS) G Protein-Coupled Receptor Assay for human Muscarinic, M2 Receptor (AID 2283273)
How it was run: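 Cell-free radioligand binding using membranes from CHO cells expressing the receptor; filter-based scintillation counting after 1 hour of compound exposure. Loss of specific binding relative to DMSO baseline; primary screen at 25 uM in duplicate, actives then run in concentration series.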

[13] = target: Neuropeptide Y receptor type 2 (Homo sapiens) (UniProt P49146); experiment: NVS_GPCR_hNPY2: NovaScreen (NVS) G Protein-Coupled Receptor Assay for human Neuropeptide Receptor Y2 (NPY2) (AID 2283277)
How it was run: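 Radioligand binding on membranes extracted from SK-N-MC cells, cell-free, read 1 h after dosing by filter-based scintillation counting. Loss of signal vs DMSO. Primary screen in duplicate at 25 uM; actives followed up in concentration-response up to 50 uM.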

[14] = target: human Orphanin, Opioid Related Nociceptin Receptor 1 (ORL1), OPRL1 (gene 4987) (UniProt P41146); experiment: NVS_GPCR_hORL1: NovaScreen (NVS) G Protein-Coupled Receptor Assay for human Orphanin, Opioid Related Nociceptin Receptor 1 (ORL1) (AID 2283283)
How it was run: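 Filter-based radioligand displacement with receptor extracted from HEK293 cells, read 1 hour after dosing by scintillation counting. Duplicate single-point screen at 25 uM; qualifying chemicals then run in concentration-response to 50 uM, analysed relative to DMSO.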

[15] = target: rat Serotonin, 5-Hydroxytryptamine Receptor 1 (5HT1), Non-Selective Binding, Htr1a (gene 24473) (UniProt P19327); experiment: NVS_GPCR_r5HT1_NonSelective: NovaScreen (NVS) G Protein-Coupled Receptor Assay for rat Serotonin, 5-Hydroxytryptamine Receptor 1 (5HT1), Non-Selective Binding (AID 2283286)
How it was run: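 Rat cortical membranes, radioligand displacement, 1 h incubation, read by filter scintillation. Primary screen in duplicate at 25 uM. Hits (e.g. ≥30% inhibition) went to concentration-response up to 50 uM, fitted as loss of binding versus DMSO.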

[16] = target: guinea pig Bradykinin Receptor B2 (BK2), BDKRB2 (gene 100135486) (UniProt O70526); experiment: NVS_GPCR_gBK2: NovaScreen (NVS) G Protein-Coupled Receptor Assay for guinea pig Bradykinin Receptor B2 (BK2) (AID 2283292)
How it was run: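 Radioligand displacement on guinea pig ileum membranes for 1 h, read by filter-based scintillation counting; loss of signal relative to DMSO. Compounds were screened in duplicate at 25 uM, and those passing the threshold were retested in concentration-response up to 50 uM.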

[17] = target: rat Adrenergic, Alpha 1, Non-selective Receptor (Adra1), Adra1a (gene 29412) (UniProt P43140); experiment: NVS_GPCR_rAdra1_NonSelective: NovaScreen (NVS) G Protein-Coupled Receptor Assay for rat Adrenergic, Alpha 1, Non-selective Receptor (Adra1) (AID 2283289)
How it was run: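 Rat forebrain membranes; radioligand displacement read by filter-based scintillation counting 1 h after dosing. Primary screen in duplicate at 25 uM; hits (e.g. ≥30% inhibition) rerun as concentration–response to 50 uM max. Fitted versus DMSO.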

Measured: AC50

Chain of human Leukotriene B4 Receptor 1 (LTB4-BLT1), LTB4R (gene 1241) (Q15722 whole entry, looked up): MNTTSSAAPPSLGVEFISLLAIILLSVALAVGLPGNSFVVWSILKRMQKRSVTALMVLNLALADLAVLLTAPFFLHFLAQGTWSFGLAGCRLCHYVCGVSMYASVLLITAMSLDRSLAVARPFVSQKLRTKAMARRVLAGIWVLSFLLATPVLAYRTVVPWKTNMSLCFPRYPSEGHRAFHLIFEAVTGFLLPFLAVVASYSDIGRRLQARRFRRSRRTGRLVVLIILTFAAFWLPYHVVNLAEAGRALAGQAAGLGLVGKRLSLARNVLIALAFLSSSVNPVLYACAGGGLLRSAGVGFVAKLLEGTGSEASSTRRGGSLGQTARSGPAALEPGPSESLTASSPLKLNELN
Chain of D(1A) dopamine receptor (Homo sapiens) (P21728 whole entry, looked up): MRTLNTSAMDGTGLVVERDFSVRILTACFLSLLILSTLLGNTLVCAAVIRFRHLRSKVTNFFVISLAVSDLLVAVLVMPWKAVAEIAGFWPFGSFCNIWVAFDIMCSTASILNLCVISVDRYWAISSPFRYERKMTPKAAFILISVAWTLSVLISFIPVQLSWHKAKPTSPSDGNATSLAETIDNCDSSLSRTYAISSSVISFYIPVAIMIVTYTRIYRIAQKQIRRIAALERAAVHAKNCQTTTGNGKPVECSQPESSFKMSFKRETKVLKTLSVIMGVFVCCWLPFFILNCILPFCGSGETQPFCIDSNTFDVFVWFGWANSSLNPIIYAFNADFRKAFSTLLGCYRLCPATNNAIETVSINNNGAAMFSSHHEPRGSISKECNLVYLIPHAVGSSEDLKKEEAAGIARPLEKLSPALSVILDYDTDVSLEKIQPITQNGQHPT
Chain of mouse Cholecystokinin, CCK1 Receptor (CCKA), Cckar (gene 12425) (O08786 whole entry, looked up): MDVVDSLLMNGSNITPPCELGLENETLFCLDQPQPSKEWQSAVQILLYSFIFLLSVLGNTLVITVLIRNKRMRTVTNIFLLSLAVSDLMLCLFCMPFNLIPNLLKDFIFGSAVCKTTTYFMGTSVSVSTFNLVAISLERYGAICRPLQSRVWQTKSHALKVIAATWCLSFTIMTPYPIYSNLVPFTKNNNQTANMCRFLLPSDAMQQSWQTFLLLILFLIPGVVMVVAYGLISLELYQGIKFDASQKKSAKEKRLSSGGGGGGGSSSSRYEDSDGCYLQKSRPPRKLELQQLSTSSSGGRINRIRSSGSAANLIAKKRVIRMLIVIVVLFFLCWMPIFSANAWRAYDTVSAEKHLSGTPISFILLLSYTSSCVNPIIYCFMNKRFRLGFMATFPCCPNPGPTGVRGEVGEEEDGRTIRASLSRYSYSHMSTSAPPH
Chain of Muscarinic acetylcholine receptor M1 (Homo sapiens) (P11229 whole entry, looked up): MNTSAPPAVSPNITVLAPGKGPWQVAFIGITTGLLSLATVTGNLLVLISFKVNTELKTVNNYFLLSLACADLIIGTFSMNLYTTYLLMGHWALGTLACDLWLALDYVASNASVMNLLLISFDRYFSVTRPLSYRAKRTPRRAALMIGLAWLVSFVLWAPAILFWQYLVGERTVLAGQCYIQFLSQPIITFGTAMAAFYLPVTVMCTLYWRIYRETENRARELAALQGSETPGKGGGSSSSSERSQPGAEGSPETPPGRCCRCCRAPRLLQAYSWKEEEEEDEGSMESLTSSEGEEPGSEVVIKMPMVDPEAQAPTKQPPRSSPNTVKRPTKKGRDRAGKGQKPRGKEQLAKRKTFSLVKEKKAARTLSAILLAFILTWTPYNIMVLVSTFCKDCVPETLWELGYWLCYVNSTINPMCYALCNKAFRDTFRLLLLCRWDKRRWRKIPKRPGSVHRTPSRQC
Chain of human Opioid Receptor Mu (Opiate Mu), OPRM1 (gene 4988) (P35372 whole entry, looked up): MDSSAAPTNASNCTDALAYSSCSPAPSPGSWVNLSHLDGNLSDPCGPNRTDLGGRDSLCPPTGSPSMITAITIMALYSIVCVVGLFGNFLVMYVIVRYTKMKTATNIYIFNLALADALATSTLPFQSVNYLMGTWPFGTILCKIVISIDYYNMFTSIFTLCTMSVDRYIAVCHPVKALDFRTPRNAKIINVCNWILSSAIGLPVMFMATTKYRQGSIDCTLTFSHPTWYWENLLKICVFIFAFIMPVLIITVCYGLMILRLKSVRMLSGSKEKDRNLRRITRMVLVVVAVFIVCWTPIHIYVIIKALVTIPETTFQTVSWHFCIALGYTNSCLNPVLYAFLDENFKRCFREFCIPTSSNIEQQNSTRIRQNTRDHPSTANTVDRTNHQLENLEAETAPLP
Chain of human Muscarinic, M4 Receptor, CHRM4 (gene 1132) (P08173 whole entry, looked up): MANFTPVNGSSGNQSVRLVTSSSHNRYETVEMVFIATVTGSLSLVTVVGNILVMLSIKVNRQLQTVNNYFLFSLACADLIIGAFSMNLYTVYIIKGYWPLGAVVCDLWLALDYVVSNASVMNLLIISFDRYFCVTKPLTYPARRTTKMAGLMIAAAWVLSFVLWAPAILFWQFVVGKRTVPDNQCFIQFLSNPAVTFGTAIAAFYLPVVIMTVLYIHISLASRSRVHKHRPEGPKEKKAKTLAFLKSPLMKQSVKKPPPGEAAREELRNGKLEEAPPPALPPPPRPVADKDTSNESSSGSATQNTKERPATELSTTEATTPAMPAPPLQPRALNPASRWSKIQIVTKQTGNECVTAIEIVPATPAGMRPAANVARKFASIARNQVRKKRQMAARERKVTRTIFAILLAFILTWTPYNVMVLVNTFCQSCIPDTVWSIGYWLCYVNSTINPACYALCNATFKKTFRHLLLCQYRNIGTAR
Chain of Muscarinic acetylcholine receptor M3 (Homo sapiens) (P20309 whole entry, looked up): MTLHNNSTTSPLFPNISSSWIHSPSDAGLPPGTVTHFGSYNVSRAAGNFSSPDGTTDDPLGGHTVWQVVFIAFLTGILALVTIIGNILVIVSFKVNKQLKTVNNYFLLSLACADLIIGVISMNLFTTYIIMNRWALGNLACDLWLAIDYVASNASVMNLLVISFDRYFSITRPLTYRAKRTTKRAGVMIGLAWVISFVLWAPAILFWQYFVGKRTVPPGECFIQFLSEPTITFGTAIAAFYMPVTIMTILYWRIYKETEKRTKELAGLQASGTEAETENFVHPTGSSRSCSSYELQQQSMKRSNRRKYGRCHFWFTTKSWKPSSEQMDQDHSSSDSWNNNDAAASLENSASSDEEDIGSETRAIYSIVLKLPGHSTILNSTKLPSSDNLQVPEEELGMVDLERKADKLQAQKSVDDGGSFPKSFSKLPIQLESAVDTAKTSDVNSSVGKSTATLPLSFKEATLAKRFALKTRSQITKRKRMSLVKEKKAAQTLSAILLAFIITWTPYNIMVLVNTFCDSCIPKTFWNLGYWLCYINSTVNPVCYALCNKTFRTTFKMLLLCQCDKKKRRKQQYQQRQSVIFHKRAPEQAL
Chain of Muscarinic acetylcholine receptor M2 (Homo sapiens) (P08172 whole entry, looked up): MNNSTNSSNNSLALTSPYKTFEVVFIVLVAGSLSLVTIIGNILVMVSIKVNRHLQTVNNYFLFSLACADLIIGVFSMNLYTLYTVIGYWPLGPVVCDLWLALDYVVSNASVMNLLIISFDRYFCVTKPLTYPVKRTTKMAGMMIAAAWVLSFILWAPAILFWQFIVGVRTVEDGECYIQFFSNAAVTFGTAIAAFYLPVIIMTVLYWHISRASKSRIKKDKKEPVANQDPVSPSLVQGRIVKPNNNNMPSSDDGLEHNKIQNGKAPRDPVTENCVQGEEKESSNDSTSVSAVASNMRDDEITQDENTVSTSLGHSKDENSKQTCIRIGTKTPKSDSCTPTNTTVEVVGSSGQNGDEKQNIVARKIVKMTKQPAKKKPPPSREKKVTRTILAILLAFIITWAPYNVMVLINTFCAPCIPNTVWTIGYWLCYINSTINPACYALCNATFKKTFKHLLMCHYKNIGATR
Chain of rat Adrenergic, Alpha 1, Non-selective Receptor (Adra1), Adra1a (gene 29412) (P43140 whole entry, looked up): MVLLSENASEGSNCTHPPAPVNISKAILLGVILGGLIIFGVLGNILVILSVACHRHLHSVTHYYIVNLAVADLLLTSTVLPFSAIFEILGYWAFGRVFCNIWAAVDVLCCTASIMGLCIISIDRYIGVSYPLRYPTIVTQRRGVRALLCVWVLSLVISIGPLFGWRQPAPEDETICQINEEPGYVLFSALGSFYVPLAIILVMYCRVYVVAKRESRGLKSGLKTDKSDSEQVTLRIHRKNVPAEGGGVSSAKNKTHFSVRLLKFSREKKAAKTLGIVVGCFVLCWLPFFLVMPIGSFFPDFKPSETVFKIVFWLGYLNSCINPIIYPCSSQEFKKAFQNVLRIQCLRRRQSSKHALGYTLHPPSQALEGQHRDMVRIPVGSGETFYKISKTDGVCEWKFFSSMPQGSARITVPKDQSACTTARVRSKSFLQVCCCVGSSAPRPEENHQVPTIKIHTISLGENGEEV
Chain of rat Serotonin, 5-Hydroxytryptamine Receptor 1 (5HT1), Non-Selective Binding, Htr1a (gene 24473) (P19327 whole entry, looked up): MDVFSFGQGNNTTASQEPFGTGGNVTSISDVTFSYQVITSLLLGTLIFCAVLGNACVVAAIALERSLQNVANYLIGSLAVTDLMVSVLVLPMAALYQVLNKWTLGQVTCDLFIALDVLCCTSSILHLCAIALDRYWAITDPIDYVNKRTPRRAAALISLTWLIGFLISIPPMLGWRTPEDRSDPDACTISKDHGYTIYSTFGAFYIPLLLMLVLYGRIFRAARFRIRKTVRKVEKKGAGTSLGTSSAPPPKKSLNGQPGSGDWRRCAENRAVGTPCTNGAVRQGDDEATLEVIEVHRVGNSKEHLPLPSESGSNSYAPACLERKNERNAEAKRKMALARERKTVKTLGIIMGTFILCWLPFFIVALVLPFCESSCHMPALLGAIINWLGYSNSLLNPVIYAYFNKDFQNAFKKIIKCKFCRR
Chain of Neuropeptide Y receptor type 2 (Homo sapiens) (P49146 whole entry, looked up): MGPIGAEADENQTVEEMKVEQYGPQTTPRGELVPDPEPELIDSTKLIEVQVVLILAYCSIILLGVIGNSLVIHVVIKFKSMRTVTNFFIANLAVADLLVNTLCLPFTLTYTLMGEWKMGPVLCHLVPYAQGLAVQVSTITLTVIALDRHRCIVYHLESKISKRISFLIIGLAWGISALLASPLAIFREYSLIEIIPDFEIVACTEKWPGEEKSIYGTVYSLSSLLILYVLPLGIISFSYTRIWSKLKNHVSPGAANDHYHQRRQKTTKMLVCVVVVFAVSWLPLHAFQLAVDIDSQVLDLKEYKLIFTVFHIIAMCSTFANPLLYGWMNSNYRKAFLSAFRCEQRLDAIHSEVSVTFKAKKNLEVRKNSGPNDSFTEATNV

CC(C)(C)c1csc(-c2cc3cc(OCc4ccccc4CC(=O)O)ccc3o2)n1
inactive: [1] | [2]

CCN(CC)C(=O)c1cc(S(=O)(=O)Cc2ccccc2)c(N2CCC(c3ccccc3)CC2)cc1N(CC)CCN(C)C
active: [3] 5.59 µM | [4] 8.82 µM | [5] 7.89 µM | [6] 9.84 µM | [7] 14.6 µM | [9] 10.2 µM | [10] 7.94 µM | [11] 10.3 µM
inactive: [8]

Cc1ccc2oc(CN(Cc3ccccc3)C(=O)Nc3c(F)cc(F)cc3F)c(-c3ccc(Cl)cc3)c2c1
inactive: [1]

CN(C)C(=O)C1(N2CCCCC2)CCN(CC[C@@]2(c3ccc(Cl)c(Cl)c3)CN(C(=O)c3ccccc3)CCO2)CC1
active: [3] 23.6 µM | [4] 11.7 µM | [5] 9.78 µM | [12] 6.82 µM | [6] 6.99 µM | [13] 8.65 µM | [14] 4.88 µM | [2] 3.99 µM | [10] 1.18 µM | [11] 1.41 µM | [16] 14 µM
inactive: [15]

NCc1cccc(C2CCN(C(=O)c3ccc(C#Cc4ccccc4F)o3)CC2)c1
active: [3] 5.14 µM | [4] 1.78 µM | [1] 25 µM | [5] 0.929 µM | [12] 0.923 µM | [6] 0.882 µM | [13] 2.33 µM | [2] 13.6 µM | [15] 4.96 µM | [9] 9.21 µM | [10] 8.02 µM | [17] 21.5 µM | [11] 2.56 µM

Cc1cc(F)ccc1-c1cc(N2CC[C@@H](O)[C@H]2CO)ncc1N(C)C(=O)C(C)(C)c1cc(C(F)(F)F)cc(C(F)(F)F)c1
active: [3] 5.89 µM | [2] 4.08 µM | [9] 1.38 µM | [17] 20.4 µM
